According to the supplement of paper PMC10981050:
Values joined by “and” are separate entries in the source; they are usually repeats but may differ in a detail not shown here. Identical values can stand only once.

Assays:
Test in all cases: cell viability relative to vehicle control; higher = less cytotoxic
Details in all cases: 10 µM
K562 = tested on: K562
Summary of the method: (§1)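 Screening covered the Selleck bioactive, kinase and epigenetic probe libraries, less identity-inconsistent compounds, on CRISPR-edited mutant clones and isogenic wild-type clones of four leukaemia lines. Cells, at 2000 per well in 50 µL medium, received a single 10 µM acoustically dispensed dose. After 48 h the supernatant was removed and CellTiter-Glo luminescence was read. Viability was analysed in Genedata Screener as percent of the on-plate vehicle control.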

MARIMO = tested on: MARIMO
Summary of the method: as §1

MOLM14 = tested on: MOLM14
Summary of the method: as §1

OCI-AML2 = tested on: OCI-AML2
Summary of the method: as §1

SMILES	cell viability (K562; SRSF2 genotype: SRSF2 P95H/wt)	cell viability (K562; SRSF2 genotype: SRSF2 wt/wt)	cell viability (MARIMO; SRSF2 genotype: SRSF2 P95H/wt)	cell viability (MARIMO; SRSF2 genotype: SRSF2 wt/wt)	cell viability (MOLM14; SRSF2 genotype: SRSF2 P95H/wt)	cell viability (MOLM14; SRSF2 genotype: SRSF2 wt/wt)	cell viability (OCI-AML2; SRSF2 genotype: P95H/wt)	cell viability (OCI-AML2; SRSF2 genotype: wt/wt)
Cn1cnc(=N)c2[nH]cnc21 [3-Methyladenine (3-MA)]	94.6% and 88.8%	106%	82.6%	92.4%	88%	92%	93.4%	97.6%
O=C(O)c1cc(/N=N/c2ccc(S(=O)(=O)Nc3ccccn3)cc2)ccc1O [Sulfasalazine (Azulfidine)]	99% and 96.4%	94.4%	96.3%	101%	93.7%	98.9%	96.4%	103%
O=CC(O)C(O)C(O)C(O)COC1OC(COC2OC(CO)C(O)C(O)C2O)C(O)C(O)C1O (stereo not given) [Manninotriose]	112% and 107%	110%	97.8%	97.1%	103%	104%	108%	104%
O=c1cc(-c2cccc3c2Sc2ccccc2S3)oc(N2CCOCC2)c1	98.7% and 93.1%	91.2%	105%	103%	93.6%	95.5%	85.7%	88.8%
Cc1nnc(NS(=O)(=O)c2ccc(N)cc2)s1 [Sulfamethizole (Proklar)]	109% and 97.9%	104%	107%	106%	100%	107%	108%	111%
COc1cc2c(cc1OC)-c1c(C)c3ccc(OC)c(OC)c3c[n+]1CC2 [Dehydrocorydalin]	88.3% and 96%	90.6%	94%	96%	94.8%	95.6%	79.8%	84.1%
FC(F)(F)Oc1ccc2nc(-c3ccc(OCCOCCOc4ccc(-c5nc6ccc(OC(F)(F)F)cc6[nH]5)nc4)cn3)[nH]c2c1	52.4% and 53%	56.4%	26.9%	39.3%	50.4%	41.3%	18.4%	24.8%
COC(=O)c1cc(OC)c(O)c(OC)c1 [Methyl syringate]	101% and 87.8%	91.2%	94%	102%	89.2%	92.3%	96.8%	101%
C#C[C@]1(O)CC[C@H]2[C@@H]3CCc4cc(OC)ccc4[C@H]3CC[C@@]21C [Mestranol]	79% and 93.7%	96.3%	78.5%	76%	90.7%	99.9%	74.9%	82%
Cc1onc(-c2c(Cl)cccc2Cl)c1C(=O)N[C@@H]1C(=O)N2[C@@H]1SC(C)(C)[C@@H]2C(=O)O [Dicloxacillin Sodium]	99.5% and 95%	101%	101%	103%	98.7%	98.3%	93%	109%
